Among the data in the supplement of paper PMC10849652 are log2 fold change values, retold here.

The full data set covers some 7,900 targets. This sample favours those with a hit. About 0.6% of all pairs of compound and target were hits. Unmarked numbers belong to inactive results.

Chain of UniProt P09211 (P09211 whole entry, looked up): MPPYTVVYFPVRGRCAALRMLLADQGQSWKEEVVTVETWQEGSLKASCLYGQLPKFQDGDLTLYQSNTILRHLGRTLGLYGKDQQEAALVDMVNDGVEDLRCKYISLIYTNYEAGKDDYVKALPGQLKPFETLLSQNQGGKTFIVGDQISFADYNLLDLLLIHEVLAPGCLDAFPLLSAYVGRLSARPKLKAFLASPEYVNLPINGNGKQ
Chain of UniProt Q9H4G4 (Q9H4G4 whole entry, looked up): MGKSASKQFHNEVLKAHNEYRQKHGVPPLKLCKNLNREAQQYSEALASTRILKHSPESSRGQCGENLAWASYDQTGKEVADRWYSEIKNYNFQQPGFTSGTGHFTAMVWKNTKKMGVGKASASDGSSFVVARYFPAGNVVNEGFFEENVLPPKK
Chain of UniProt Q9P2H3 (Q9P2H3 whole entry, looked up): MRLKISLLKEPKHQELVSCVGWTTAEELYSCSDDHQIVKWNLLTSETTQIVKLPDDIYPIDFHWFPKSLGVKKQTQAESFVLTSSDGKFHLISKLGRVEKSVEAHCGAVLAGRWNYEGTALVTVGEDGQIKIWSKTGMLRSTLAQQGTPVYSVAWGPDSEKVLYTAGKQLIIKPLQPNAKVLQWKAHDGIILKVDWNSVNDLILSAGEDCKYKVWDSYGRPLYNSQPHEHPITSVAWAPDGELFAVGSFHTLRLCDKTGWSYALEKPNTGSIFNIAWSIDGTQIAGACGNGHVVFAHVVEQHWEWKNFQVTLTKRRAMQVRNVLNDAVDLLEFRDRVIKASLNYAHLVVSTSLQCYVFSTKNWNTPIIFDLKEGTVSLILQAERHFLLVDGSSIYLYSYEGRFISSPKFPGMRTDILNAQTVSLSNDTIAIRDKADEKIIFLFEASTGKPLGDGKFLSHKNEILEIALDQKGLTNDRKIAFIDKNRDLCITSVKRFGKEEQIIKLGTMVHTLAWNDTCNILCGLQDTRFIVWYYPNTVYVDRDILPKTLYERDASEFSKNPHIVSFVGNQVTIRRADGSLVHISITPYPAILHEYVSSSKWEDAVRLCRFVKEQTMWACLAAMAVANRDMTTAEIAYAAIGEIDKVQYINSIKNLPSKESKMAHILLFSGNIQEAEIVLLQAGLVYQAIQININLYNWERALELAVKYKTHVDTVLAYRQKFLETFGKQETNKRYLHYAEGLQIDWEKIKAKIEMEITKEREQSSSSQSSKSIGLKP
Chain of UniProt Q9UK99 (Q9UK99 whole entry, looked up): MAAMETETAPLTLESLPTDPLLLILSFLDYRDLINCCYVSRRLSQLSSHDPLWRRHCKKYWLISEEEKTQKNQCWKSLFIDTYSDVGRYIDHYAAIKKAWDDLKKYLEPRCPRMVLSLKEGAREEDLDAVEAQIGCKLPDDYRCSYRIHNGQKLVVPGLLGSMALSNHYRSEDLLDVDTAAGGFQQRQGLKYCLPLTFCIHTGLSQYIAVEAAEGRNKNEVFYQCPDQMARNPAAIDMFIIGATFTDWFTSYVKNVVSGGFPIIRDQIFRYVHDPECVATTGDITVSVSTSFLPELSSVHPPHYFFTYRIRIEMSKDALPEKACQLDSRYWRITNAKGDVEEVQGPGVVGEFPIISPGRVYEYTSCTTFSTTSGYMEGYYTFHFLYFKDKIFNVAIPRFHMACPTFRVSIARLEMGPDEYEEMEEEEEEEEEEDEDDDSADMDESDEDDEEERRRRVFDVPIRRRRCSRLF
Chain of UniProt P49356 (P49356 whole entry, looked up): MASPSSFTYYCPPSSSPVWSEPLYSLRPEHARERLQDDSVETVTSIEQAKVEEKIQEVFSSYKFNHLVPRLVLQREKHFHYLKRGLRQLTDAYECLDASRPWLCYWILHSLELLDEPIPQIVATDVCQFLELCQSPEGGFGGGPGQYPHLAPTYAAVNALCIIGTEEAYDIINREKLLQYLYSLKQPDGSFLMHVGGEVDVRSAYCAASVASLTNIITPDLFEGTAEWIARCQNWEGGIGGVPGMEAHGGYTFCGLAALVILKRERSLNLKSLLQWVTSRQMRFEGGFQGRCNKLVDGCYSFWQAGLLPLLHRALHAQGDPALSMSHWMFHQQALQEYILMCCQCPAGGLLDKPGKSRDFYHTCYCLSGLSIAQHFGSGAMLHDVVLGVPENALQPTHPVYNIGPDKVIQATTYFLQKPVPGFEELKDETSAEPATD
Chain of UniProt Q92947 (Q92947 whole entry, looked up): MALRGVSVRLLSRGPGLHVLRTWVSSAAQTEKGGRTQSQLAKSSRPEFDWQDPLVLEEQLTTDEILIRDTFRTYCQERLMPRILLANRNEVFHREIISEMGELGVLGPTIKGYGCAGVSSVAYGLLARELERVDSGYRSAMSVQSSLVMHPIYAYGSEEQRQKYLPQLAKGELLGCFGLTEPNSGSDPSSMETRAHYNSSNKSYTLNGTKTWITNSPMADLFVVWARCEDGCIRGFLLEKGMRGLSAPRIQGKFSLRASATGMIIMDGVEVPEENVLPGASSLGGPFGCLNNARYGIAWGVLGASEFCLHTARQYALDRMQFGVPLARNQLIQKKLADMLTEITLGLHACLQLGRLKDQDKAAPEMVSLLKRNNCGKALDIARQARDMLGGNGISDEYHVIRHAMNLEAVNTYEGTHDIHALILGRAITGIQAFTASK
Chain of UniProt O15117 (O15117 whole entry, looked up): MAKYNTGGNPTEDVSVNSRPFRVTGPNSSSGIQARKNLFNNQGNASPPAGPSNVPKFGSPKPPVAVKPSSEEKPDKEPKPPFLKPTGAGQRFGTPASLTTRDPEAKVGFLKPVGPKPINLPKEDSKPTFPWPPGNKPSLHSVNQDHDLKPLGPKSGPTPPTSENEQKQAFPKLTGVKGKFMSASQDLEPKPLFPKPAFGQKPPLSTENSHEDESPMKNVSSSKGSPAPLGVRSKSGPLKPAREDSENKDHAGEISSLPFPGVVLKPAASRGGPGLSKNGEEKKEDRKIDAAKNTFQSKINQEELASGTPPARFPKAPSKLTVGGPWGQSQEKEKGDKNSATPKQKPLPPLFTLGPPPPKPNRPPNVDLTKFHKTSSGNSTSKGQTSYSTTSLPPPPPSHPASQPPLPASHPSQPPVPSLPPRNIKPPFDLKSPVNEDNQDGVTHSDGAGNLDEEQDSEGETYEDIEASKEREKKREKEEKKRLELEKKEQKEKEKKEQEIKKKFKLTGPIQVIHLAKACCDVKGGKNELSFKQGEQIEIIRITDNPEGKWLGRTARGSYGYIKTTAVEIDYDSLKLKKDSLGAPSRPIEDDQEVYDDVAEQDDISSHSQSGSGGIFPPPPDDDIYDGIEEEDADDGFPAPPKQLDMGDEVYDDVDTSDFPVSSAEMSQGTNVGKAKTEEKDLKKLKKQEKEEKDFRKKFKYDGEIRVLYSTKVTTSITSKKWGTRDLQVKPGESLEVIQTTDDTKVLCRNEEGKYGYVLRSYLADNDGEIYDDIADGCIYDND
Chain of UniProt P63218 (P63218 whole entry, looked up): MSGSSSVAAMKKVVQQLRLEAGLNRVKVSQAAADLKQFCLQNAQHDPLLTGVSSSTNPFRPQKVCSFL
Chain of UniProt P40939 (P40939 whole entry, looked up): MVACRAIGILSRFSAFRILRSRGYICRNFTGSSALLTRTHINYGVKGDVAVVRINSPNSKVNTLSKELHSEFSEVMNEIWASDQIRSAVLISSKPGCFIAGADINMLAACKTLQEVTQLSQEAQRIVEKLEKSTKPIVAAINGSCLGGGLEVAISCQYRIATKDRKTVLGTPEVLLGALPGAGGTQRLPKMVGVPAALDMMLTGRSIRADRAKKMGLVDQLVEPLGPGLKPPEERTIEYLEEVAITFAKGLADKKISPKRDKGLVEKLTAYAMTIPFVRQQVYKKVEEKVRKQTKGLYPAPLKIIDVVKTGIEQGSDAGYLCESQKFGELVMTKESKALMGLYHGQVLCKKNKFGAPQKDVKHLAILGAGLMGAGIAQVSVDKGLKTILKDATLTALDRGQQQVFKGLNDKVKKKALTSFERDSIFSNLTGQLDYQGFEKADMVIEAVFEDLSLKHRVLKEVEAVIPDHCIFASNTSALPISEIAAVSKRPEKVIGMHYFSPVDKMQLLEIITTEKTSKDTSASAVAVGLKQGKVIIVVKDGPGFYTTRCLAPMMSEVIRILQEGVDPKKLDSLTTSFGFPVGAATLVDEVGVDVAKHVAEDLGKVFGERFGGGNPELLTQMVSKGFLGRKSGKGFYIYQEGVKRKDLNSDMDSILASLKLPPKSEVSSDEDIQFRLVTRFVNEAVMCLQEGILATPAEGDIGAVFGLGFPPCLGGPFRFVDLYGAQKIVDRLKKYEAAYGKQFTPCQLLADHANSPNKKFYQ
Chain of UniProt P62879 (P62879 whole entry, looked up): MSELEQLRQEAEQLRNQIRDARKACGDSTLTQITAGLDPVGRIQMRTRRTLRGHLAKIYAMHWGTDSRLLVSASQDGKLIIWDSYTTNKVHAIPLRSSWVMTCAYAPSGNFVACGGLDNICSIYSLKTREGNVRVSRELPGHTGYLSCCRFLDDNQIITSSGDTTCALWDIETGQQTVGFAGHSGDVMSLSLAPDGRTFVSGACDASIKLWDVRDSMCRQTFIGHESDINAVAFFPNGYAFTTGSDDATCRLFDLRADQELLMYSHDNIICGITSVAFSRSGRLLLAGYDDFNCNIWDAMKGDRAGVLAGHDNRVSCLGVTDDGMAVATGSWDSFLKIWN
Chain of UniProt Q86YM7 (Q86YM7 whole entry, looked up): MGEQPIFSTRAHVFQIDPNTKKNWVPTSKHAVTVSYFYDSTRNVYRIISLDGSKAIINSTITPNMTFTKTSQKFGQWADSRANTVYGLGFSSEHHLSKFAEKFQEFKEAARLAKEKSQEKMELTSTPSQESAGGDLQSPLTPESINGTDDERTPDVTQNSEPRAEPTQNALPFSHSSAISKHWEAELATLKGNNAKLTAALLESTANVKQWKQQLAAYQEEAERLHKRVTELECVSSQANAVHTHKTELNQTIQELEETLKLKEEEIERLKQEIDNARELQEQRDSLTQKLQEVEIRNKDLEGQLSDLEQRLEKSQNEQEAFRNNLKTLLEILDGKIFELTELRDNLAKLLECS
Chain of UniProt P60520 (P60520 whole entry, looked up): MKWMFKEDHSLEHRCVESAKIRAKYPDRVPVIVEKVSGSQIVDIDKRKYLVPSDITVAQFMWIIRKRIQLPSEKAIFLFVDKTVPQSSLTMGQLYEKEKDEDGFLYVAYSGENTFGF

Compound in the assay: CC1=NC(=CC=C1)C2=C(N=C(N2)C(C)(C)C)C3=CC4=NC=CN=C4C=C3
As to the kind of experiment: log2 fold change, soluble protein after heating vs DMSO (PISA); higher = thermal stabilisation; K562 cells, 10 uM, 30 min; active = over 0.2 and 3.5 SD of the protein, either way, in both replicates (recomputed). Put shortly:
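K562 cells at 2×10^6 cells/mL were exposed to 10 μM compound for 30 min, then aliquots were heated for 3 min across 48°C-58°C, pooled, and extracted in PBS containing 0.5% NP-40 at 4°C. The supernatant after 21,000xg for 90 min was taken as soluble protein and measured by TMTpro 16plex LC-MS/MS with channel sums equalised. Thermal stability is reported relative to control samples, with values from duplicates. Fold changes are given on a log2 scale.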
With GIGYF2 (UniProt Q6Y7W6), the log2 fold change is 0.044.
In the case of HSPA8 (UniProt P11142) it was 0.011; in that of FNTA (UniProt P49354), -0.011.
In the case of HOMER1 (UniProt Q86YM7), the log2 fold change is 0.125.
In the case of GTF2A1 (UniProt P52655) it was -0.006; in that of GNG5 (UniProt P63218), 0.074; in that of FYB1 isoform 3 (UniProt O15117), 0.051.
In the case of GDPD1 (UniProt Q8N9F7) it was -0.07.
In the case of FNTB (UniProt P49356) it was 0.
With HECTD1 (UniProt Q9ULT8), the log2 fold change was -0.023.
In the case of GGA2 (UniProt Q9UJY4) it was 0.06; in that of GCDH (UniProt Q92947), 0.009; in that of GABARAPL2 (UniProt P60520), 0.188.
In the case of GNB2 (UniProt P62879) it was -0.018.
In the case of FBXO3 (UniProt Q9UK99) it was -0.018; in that of FKBP7 (UniProt Q9Y680), -0.074.
With GALNT4 (UniProt Q8N4A0), the log2 fold change is 0.013.
Turning to HMOX2 (UniProt P30519), the log2 fold change is -0.019.
As for ICAM1 (UniProt P05362), the log2 fold change is -0.016.
For GDI1 (UniProt P31150), the log2 fold change was 0.009.
In the case of FANCD2 isoform 1 (UniProt Q9BXW9) it was -0.035; in that of GBF1 (UniProt Q92538), -0.028; in that of GAGE12F (UniProt P0CL80), 0.061.
In the case of IFT80 isoform 3 (UniProt Q9P2H3) it was 0.005.
Turning to FBXO42 (UniProt Q6P3S6), the log2 fold change was 0.04.
In the case of HMGN2 (UniProt P05204) it was 0.047; in that of HADHA (UniProt P40939), -0.022.
In the case of HEATR5B (UniProt Q9P2D3) it was 0.022.
For the target GLIPR2 (UniProt Q9H4G4), the log2 fold change was -0.032.
In the case of GNS (UniProt P15586) it was 0.026; in that of HIP1R (UniProt O75146), -0.002; in that of HADHB (UniProt P55084), -0.012.
For GSTP1 (UniProt P09211), the log2 fold change was 0.008.
With FECH isoform 2 (UniProt P22830), the log2 fold change was -0.006.
Consider GTF2H3 (UniProt Q13889), for which the log2 fold change is 0.
